Source: PubChem BioAssay (National Center for Advancing Translational Sciences (NCATS))
This is a sample that favours compounds with a hit; in the whole collection about 19% have one here.
IL1B secr inh: qHTS for Inhibitors of Inflammasome Signaling: IL-1-beta AlphaLISA Primary Screen; activity change, % at 57.5 µM; THP-1 LPS/ATP IL-1B secretion, AlphaLISA, 16 h; hits give low values; AID 743279, 2014; 360,000 compounds, 4.7% hits; in the data active = activity change below about -50%; inconclusive = mostly about -30% to -49%; note: % is set by controls: 0 for no effect and ±100 for the full control effect
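Secreted IL-1B measured by AlphaLISA bead assay after 16 h compound exposure of THP-1 cells; compounds (final up to 57.5 uM) added 1 h before LPS (250 ng/mL) and ATP (1.25 mM) stimulation; lower signal means less secretion.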
TDP1 cell CPT: qHTS for Inhibitors of human tyrosyl-DNA phosphodiesterase 1 (TDP1): qHTS in cells in presence of CPT | chicken DT40 Tdp1-/-;hTDP1 cells + 20 nM CPT, ATP luminescence, 48 h | Potency, µM (doses to about 46.2 µM), inactives show at the highest dose activity change, negative = growth inhibition, most hits filed as inhibitors | 420,000 compounds, 12% hits | AID 686979, 2013; note: potency is the fitted concentration of half-maximal effect; % is set by controls: 0 for no effect and ±100 for the full control effect; nearly all actives have a fitted effect of over 55% in size
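Cell growth measured by CellTiter-Glo luminescence after a minimum 48 h, 37 C compound exposure with 20 nM CPT in Tdp1-knockout DT40 cells stably expressing hTDP1, seeded 400/well; qHTS titration format.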
TDP1 cell noCPT: qHTS for Inhibitors of human tyrosyl-DNA phosphodiesterase 1 (TDP1): qHTS in cells in absence of CPT; 420,000 compounds, 15% hits; AID 686978, 2013; Potency, µM (top dose mostly 46.2 µM), for the others: at the top dose activity change, negative = growth inhibition, hits mostly inhibitors; DT40 Tdp1-/- hTDP1 cells, no CPT, ATP luminescence, 48 h; note: potency is the fitted concentration of half-maximal effect; % is set by controls: 0 for no effect and ±100 for the full control effect; nearly all actives have a fitted effect of over 55% in size
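Readout: luminescence from CellTiter-Glo after 30 min in the dark at RT. Cells: DT40 Tdp1-/- with stable hTDP1, 400/well. Exposure: compounds alone, ≥48 hr, 37 °C.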
Chronic BCR inh: qHTS Assay to Find Inhibitors of Chronic Active B-Cell Receptor Signaling | ABC-DLBCL IkBa-CBG/CBR reporter, luminescence ratio, 4 h | Potency, µM (top dose mostly 46.1 µM), without a hit: top-dose activity change, negative = inhibition, hits mostly inhibitors | 340,000 compounds, 0.05% hits; active = well fitted inhibition curve with a large enough effect in the signal ratio, with a control signal flat, not every such curve was filed as active; inconclusive = small, poorly fitted or top-dose-only effect, or effect the other way, or a change in a side signal; the % refers to the signal ratio;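 note: potency is the fitted concentration of half-maximal effect; plate controls were basal doxycycline-induced cells for no effect and cells given 10 µM MG132 for full effect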
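Concentration-response series (up to 46 uM) were applied to TMD8 dual-reporter cells for 4 h at 37C with doxycycline. Green/red ratio, after filter-overlap correction, defined %Activity; red signal alone was normalised to basal cells and zero luminescence.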
MCF10A rereplic: A quantitative high throughput screen for small molecules that induce DNA re-replication in MCF 10a normal breast cells. MCF 10A DNA re-replication, Hoechst nuclear intensity, 48 h. Potency, µM (top dose mostly 46.1 µM), without a hit: top-dose activity, positive = re-replication, usual class: activators. 350,000 compounds, 2.9% hits. AID 624296, 2012; note: potency is the fitted concentration of half-maximal effect; % of control where 0% means no effect; nearly all actives have a fitted effect of over 50% in size
SW480 rereplic: A quantitative high throughput screen for small molecules that induce DNA re-replication in SW480 colon adenocarcinoma cells. Potency, µM (doses to about 46.1 µM), for the others: at the highest dose re-replication activation, hits mostly activators. AID 624297, 2012. SW480 DNA re-replication, Hoechst DNA content imaging, 48 h. 340,000 compounds, 1.8% hits; note: potency is the fitted concentration of half-maximal effect; % of control where 0% means no effect; nearly all actives have a fitted effect of over 55% in size
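DNA re-replication was detected as more nuclei of elevated Hoechst intensity after 48 hr exposure to compound (23 nL pinned per well of 250 cells).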
An asterisk follows results filed as active; i = inactive; ? = inconclusive; / = no result given; [ ] = remark or other dose. Unless noted, calls come from the whole dose curve; as a rule, active = well fitted curve in the direction sought with a large enough effect; inconclusive = small, poorly fitted or top-dose-only effect, or another doubt; inactive = no such curve, though single readings can be large; an effect the other way counts as inactive or inconclusive.

SMILES	IL1B secr inh	TDP1 cell CPT	TDP1 cell noCPT	Chronic BCR inh	MCF10A rereplic	SW480 rereplic
CC1=CC(C)(C)N(S(=O)(=O)c2ccc(C)cc2)c2ccccc21	34	12µM*	18µM*	23µM*	0%	6%
C[C@@H]1CN([C@H](C)CO)C(=O)c2cc(NS(=O)(=O)c3ccc(F)cc3)ccc2O[C@@H]1CN(C)Cc1ccc(Cl)c(Cl)c1	-72*	?	?	?	52%	6%
Cc1ccc(S(=O)(=O)N=Nc2c(O)[nH]c3ccccc23)cc1	13	-26%	-1%	-27%	11%	-2%
Cc1cccc(COc2ccc(/C=N/NC(=O)c3nnn(-c4nonc4N)c3CN3CCCCC3)cc2)c1	-9	5%	2%	0%	16µM*	-24%
COc1ccc(-c2csc(N3CCN(c4cc5c(cc4Cl)nc(-c4ccncc4)n5CCOCCO)CC3)n2)cc1	-2	12µM*	?	6%	?	?
CCOc1ccc(OCC)c(NC(=O)Cn2ncc3c4ccccc4n(Cc4ccccc4)c3c2=O)c1	/	-9%	-22%	/	/	/
CCOc1ccc(CNCc2c(C(=O)O)c(C)n(Cc3ccc(C)cc3)c2C)cc1	/	?	18µM*	/	/	/
CCn1c(=O)n(CC)c2cc(N3CCCC3)c(NC(=O)c3ccccc3OC)cc21	-53*	6.5µM*	5.8µM*	14%	19%	17%
CCn1c(=O)c(C(=O)NC(C)c2ccccc2)c(O)c2ccccc21 (centres undefined)	8	?	?	5%	0%	19%
CCN(CC)c1nc(-c2cccc(OC)c2O)nc2ccccc12	-16	18µM*	23µM*	10%	8%	-5%[9.22 µM]
Cc1ccc(N(CCC#N)C(=O)COC(=O)C2=COCCO2)cc1	4	3%	8%	1%	1%	-1%
Nc1c(Cl)ncnc1N1CCCC1	-13	9%	-18%	3%	-1%	-1%
COc1ccc2c(C(=O)NCCCCO)c(-c3ccc(S(C)(=O)=O)cc3)sc2c1	-4	?	-5%	?	12%	-9%
COc1ccc(CCC(=O)NCCS(=O)(=O)N2CCN(c3ccc(OC)cc3)CC2)cc1	0	?	-19%	-2%	1%	-2%
COc1cc2c(cc1OC)CN(C1CCC(C)CC1)CC2 (centres undefined)	11	-3%	14%	?	-1%	?
COCc1cc(Sc2ccc(Cl)cc2)nc(C)n1	15	?	-9%	?	2%	?
Cc1ccc(-c2csc(N3CCC(C(N)=O)(N4CCCCC4)CC3)n2)cc1	29	?	21µM*	?	1%	-5%
Cc1cc(NC(=O)c2cccnc2)ccc1NC(=O)c1cc2ccccc2o1	-18	13µM*	10µM*	?	0%	-13%
CC(=O)Nc1cccc(C(=O)Nc2cc(C(F)(F)F)ccc2-n2cncn2)c1	-21	?	?	/	/	/
CCCCNC(=O)C(NC(=O)c1cccnc1)C(=O)c1ccccc1 (centres undefined)	11	-1%	10%	/	/	/
Nn1c(-c2cccs2)nc2sc3c(c2c1=O)CCCC3	2	?	?	4%	6%	24%
COc1ccc(/C=N/Nc2cc(C)nc(-n3nc(C)cc3C)n2)c(OC)c1	-104*	1.5µM*	1.6µM*	-15%	?	?
Cc1ccc(C(=O)/C=C/c2ccc(-c3ccccc3[N+](=O)[O-])o2)cc1	-95*	?	18µM*	-14%	-2%	-1%
COc1ccc(C(=O)OCc2c(-c3ccccc3)ncc3ccccc23)cc1	0	16µM*	?	-17%	16µM*	15µM*
Cc1ccc(-c2cc(C(F)F)n3ncc(C(=O)N4CCN(c5cccc(C)c5C)CC4)c3n2)cc1	8	?	18µM*	/	?	?
SMILES	IL1B secr inh	TDP1 cell CPT	TDP1 cell noCPT	Chronic BCR inh	MCF10A rereplic	SW480 rereplic
C=CCc1ccc(OCCOc2cccc3cccnc23)c(OC)c1	-4	?	?	-14%	-37%	-4%
OC(c1ccccc1)c1nc(-c2ccccc2)cs1 (centres undefined)	47	2%	-20%	/	/	/
O=c1[nH]c(/C=C/c2ccccn2)nc2ccccc12	-81*	?	?	?	?	?
C/C(=N\Nc1nc2ccccc2[nH]1)c1cc2ccccc2o1	-95*	?	18µM*	?	?	-1%
CCCCCOc1ccc(/C(C)=N/NC2=NCCN2)cc1	-66*	?	?	?	20%	?
N#C/C(=C\c1ccc([N+](=O)[O-])o1)C(=O)Nc1ccc(F)cc1	-90*	1.3µM*	2.3µM*	?	?	?
CCOC(=O)c1ccc(NC(=O)c2ccco2)cc1	-10	-16%	-4%	-4%	-9%	-2%
CCOC(=O)C1CCN(C(=O)Nc2cccc(Cl)c2)CC1	9	7%	-3%	?	0%	0%
Cc1ccc(N(CC(=O)N2CCCCCC2)S(=O)(=O)c2ccccc2)cc1	-11	-15%	?	6%	1%	-3%
COc1ccc(NC(=O)CSc2c3c(nc4ccccc24)CCCC3)c(OC)c1	-105*	21µM*	18µM*	?	21µM*	?
CCCCNC(=O)C1C(c2ccc(C(F)(F)F)cc2)=Nc2ccccc2N1C(=O)c1cccc2ccccc12 (centres undefined)	40	?	?	/	/	/
O=C(Nc1ccccn1)c1cccc(S(=O)(=O)N2CCc3ccccc3C2)c1	-56*	-23%	?	-4%	?	30%
O=C(NNS(=O)(=O)c1ccc(Cl)cc1)c1cccc(S(=O)(=O)N2CCOCC2)c1	-1	-5%	-19%	3%	-1%	-3%
CCC(=O)N1CCc2cc(S(=O)(=O)NC(C(=O)NCc3ccc(OC)cc3)C(C)C)ccc21 (centres undefined)	/	-17%	-4%	/	/	/
